Key:
Experiment in all cases: log2 ratio of Biotin-Ahx-Ub-VS probe labelling (fragment/DMSO); higher = less target engagement (more negative = stronger competition), active = hit call of the paper (q ≤ 0.05, log2 ratio ≤ -1)
Conditions in all cases: compound concentration: 200 uM; treatment time: 3 h
USP34 = USP34 (UniProt Q70CQ2)
Summary of the method: (§1)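 Labelled DUBs were enriched with NeutrAvidin, digested with LysC and trypsin, and run by diaPASEF LC-MS/MS. The labelling used Biotin-Ahx-Ub-VS at 0.5 µM final for 1 h on HEK293T lysate (495 µg per sample) previously treated in triplicate with fragment at 200 µM or vehicle for 3 h. Values are average log2 fragment/vehicle ratios by unpaired t-test on global-median-normalised Spectronaut quantities of proteins with ≥2 unique peptides.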

USP36 = target: T1, USP36 (UniProt Q9P275)
T1 sequence (whole entry): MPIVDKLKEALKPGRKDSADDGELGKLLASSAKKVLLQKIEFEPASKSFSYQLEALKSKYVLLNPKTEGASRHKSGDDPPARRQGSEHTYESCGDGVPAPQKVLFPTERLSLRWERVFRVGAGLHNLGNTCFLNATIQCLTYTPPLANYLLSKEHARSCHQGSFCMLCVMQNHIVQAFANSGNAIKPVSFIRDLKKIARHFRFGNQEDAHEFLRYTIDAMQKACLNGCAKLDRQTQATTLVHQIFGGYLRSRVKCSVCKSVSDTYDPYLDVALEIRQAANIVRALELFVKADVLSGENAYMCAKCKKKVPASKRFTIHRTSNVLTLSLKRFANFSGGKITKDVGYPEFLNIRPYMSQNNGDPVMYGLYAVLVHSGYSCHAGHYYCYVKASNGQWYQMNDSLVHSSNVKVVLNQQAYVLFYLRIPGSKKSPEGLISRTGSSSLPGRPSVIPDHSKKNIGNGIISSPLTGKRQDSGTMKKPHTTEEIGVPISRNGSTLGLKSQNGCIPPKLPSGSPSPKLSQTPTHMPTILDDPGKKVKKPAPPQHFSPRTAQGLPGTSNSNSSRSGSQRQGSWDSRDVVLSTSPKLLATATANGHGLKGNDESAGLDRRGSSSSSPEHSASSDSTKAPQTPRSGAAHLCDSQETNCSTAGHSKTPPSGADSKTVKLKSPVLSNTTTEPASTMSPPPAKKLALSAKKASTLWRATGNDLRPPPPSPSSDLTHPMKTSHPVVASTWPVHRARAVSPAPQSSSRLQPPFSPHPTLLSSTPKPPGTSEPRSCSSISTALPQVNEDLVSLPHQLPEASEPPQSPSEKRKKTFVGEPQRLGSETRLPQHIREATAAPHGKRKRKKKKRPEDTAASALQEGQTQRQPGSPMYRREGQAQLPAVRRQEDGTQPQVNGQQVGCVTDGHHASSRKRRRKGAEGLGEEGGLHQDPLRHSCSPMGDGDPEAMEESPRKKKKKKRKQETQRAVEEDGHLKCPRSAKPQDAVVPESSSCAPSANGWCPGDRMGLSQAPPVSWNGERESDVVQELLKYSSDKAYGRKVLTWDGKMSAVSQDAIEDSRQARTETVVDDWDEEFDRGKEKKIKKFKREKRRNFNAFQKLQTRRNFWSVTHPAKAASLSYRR
Summary of the method: as §1

USP38 = target: T2, USP38 (UniProt Q8NB14)
T2 sequence (whole entry): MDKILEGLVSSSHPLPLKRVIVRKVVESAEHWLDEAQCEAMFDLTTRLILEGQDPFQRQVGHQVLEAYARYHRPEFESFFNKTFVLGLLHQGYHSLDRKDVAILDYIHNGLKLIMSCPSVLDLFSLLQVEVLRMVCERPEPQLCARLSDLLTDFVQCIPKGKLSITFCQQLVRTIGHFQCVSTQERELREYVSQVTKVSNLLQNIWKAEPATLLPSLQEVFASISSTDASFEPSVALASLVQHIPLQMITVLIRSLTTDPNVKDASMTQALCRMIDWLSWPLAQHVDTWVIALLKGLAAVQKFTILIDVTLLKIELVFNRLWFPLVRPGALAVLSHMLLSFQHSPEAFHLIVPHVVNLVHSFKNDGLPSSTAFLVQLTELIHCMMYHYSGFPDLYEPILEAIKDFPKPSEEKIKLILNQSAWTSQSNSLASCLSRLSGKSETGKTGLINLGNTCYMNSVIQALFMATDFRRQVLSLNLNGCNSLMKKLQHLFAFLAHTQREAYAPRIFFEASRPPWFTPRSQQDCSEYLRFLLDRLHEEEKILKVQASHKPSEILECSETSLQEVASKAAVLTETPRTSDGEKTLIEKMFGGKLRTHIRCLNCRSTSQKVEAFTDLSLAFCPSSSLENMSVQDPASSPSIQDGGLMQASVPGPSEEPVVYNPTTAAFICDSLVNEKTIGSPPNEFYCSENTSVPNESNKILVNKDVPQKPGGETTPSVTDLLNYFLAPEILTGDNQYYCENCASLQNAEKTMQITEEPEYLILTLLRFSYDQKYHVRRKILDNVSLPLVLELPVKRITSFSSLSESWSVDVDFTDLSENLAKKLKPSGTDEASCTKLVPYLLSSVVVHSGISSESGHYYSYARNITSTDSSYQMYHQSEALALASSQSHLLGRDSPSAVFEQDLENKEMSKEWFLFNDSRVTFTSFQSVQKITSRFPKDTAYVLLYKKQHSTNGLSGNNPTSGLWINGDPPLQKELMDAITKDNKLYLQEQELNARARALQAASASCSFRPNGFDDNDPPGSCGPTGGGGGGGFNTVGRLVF
Summary of the method: as §1

USP39 = target: T3, USP39 (UniProt Q53GS9)
T3 sequence (whole entry): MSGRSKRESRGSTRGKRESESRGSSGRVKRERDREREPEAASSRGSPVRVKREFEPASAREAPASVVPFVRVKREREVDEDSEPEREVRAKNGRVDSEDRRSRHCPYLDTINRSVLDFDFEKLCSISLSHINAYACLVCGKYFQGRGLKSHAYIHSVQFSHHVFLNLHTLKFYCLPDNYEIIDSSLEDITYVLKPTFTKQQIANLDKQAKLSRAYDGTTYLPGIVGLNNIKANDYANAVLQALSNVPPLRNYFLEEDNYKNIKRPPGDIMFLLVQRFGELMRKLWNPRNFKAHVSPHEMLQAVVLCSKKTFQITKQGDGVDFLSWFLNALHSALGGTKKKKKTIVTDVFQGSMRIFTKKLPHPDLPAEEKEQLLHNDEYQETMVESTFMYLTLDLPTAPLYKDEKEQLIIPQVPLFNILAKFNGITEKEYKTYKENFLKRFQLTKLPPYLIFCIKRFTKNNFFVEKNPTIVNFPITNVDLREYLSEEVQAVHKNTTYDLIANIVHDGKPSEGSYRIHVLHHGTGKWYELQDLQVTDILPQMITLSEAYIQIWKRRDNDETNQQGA
Summary of the method: as §1

USP4 = target: T4, USP4 (UniProt Q13107)
T4 sequence (whole entry): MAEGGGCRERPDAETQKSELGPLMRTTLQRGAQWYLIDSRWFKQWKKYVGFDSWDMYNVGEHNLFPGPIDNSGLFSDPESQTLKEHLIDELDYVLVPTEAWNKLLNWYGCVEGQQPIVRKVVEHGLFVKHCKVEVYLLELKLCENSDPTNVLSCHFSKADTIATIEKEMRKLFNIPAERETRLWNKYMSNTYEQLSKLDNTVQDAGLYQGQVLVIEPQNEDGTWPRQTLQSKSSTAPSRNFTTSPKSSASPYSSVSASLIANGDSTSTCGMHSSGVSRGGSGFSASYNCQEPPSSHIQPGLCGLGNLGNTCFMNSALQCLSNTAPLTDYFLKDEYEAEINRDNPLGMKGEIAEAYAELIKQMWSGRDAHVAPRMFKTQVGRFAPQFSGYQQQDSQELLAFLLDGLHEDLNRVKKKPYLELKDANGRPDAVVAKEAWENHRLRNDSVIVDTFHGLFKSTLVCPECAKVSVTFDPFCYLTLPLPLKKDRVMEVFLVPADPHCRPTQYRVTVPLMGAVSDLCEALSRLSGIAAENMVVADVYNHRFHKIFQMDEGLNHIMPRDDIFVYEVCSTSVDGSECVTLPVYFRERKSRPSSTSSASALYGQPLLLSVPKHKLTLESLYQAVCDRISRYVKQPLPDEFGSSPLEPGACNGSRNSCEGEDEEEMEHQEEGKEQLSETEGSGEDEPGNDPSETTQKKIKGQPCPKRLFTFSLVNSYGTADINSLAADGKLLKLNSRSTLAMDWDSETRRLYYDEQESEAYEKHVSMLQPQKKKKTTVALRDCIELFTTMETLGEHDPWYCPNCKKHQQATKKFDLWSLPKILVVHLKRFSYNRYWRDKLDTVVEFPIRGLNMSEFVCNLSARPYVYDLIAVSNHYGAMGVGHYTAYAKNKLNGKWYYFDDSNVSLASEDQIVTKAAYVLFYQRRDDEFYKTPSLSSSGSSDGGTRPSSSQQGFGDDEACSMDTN
Summary of the method: as §1

Measured: log2 ratio of Biotin-Ahx-Ub-VS probe labelling

USP34, sequence (Q70CQ2 whole entry, the tested form may be a part): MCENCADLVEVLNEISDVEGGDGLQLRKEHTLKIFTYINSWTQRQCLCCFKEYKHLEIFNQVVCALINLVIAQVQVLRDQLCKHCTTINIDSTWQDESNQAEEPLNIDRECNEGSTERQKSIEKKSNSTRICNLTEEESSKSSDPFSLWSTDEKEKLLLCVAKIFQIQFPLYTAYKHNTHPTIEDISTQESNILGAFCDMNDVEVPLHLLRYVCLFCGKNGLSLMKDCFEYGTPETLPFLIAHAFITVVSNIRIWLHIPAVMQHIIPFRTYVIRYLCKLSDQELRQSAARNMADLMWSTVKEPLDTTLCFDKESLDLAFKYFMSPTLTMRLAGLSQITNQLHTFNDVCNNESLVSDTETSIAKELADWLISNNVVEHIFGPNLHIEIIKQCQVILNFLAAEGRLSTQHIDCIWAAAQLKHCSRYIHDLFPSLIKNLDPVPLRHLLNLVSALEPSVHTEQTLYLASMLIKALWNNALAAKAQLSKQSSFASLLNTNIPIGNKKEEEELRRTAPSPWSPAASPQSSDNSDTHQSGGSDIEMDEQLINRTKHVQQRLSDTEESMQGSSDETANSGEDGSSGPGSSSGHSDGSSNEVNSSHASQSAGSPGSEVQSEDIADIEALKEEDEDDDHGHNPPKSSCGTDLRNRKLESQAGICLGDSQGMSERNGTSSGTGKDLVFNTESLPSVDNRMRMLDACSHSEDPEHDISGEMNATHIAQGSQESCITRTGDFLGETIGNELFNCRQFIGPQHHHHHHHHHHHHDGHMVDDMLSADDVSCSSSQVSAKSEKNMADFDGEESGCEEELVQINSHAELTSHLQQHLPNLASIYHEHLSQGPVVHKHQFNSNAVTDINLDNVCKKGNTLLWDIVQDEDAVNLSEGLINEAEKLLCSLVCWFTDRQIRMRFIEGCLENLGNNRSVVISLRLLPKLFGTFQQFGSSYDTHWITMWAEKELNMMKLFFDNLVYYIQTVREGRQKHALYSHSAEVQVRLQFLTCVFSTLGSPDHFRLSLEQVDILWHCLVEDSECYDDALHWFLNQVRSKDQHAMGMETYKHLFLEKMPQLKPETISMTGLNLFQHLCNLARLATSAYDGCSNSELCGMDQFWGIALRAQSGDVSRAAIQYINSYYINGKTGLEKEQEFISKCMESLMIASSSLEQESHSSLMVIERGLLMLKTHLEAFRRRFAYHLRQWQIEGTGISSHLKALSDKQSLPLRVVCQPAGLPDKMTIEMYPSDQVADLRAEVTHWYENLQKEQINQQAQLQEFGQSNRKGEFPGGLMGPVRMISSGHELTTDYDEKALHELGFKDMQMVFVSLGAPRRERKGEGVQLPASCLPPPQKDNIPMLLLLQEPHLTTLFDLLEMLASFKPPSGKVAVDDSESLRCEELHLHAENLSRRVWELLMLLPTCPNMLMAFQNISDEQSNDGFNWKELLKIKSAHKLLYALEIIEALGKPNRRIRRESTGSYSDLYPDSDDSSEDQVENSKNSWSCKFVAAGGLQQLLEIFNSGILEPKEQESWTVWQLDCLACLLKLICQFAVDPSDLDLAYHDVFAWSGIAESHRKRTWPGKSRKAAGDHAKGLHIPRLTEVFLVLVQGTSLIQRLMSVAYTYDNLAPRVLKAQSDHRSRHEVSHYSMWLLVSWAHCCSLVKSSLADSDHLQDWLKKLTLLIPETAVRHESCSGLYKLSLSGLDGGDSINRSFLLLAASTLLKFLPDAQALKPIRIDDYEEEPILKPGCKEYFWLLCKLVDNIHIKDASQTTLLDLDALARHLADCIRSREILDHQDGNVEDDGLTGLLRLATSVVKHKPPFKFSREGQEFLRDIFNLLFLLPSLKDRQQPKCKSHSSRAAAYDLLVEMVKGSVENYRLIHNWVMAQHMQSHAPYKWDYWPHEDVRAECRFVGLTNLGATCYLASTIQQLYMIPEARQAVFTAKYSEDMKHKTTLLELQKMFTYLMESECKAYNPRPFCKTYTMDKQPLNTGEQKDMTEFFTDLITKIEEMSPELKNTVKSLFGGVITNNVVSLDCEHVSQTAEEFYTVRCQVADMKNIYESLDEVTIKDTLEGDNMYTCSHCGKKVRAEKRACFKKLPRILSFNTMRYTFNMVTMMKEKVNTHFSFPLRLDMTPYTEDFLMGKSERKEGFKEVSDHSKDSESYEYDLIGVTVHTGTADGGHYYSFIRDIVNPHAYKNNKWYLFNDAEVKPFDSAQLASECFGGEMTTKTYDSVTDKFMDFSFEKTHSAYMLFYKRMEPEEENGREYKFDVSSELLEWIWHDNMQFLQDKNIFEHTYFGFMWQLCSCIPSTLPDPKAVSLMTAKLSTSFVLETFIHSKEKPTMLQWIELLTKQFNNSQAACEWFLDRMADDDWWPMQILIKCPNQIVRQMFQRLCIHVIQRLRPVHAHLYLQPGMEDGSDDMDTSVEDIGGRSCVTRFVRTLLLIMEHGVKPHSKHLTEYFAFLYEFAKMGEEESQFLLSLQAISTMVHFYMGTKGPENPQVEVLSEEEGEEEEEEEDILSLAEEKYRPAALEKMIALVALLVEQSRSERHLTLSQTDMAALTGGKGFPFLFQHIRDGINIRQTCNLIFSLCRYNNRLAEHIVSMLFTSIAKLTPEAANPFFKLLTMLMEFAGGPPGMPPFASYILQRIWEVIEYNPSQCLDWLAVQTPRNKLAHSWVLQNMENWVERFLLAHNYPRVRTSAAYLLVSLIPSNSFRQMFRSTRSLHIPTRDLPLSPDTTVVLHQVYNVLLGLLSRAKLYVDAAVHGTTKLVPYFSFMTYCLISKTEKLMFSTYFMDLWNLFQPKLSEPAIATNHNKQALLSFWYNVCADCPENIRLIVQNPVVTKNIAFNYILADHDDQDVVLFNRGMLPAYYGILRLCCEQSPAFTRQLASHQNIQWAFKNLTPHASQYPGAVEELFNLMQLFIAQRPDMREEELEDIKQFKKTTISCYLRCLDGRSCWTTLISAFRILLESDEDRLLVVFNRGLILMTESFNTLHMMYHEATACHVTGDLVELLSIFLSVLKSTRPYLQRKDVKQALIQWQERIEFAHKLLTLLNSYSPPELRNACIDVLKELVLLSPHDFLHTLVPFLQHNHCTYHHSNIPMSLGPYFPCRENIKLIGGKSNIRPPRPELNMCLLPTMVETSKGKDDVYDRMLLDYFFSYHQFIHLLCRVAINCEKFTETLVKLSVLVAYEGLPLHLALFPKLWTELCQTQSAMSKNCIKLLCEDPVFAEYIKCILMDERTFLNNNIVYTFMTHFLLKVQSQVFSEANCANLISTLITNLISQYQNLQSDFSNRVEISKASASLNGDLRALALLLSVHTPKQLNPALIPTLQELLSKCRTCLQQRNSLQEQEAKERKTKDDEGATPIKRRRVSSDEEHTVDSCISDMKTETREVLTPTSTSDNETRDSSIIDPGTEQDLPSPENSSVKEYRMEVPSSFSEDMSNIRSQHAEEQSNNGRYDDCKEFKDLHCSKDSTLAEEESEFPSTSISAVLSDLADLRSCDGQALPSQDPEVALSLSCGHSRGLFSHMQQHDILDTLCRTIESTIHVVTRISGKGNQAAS

O=C(CCl)N1CCOC2(CCC2)C1
inactive: USP34 0.118 | USP36 0.102 | USP38 0.253 | USP39 0.11 | USP4 -0.266

Reference: the supplement of paper PMC11732987, “Enantioselective OTUD7B fragment discovery through chemoproteomics screening and high-throughput optimisation” (Communications Chemistry, 2025)
